The text below walks through data of PubChem BioAssay (NCATS).

Test [1] has as its target Glucocorticoid receptor (Homo sapiens) (UniProt P04150). Description: GR-GFP Redistribution (AID 450;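 active = compounds whose dose series gives a full or clear partial fitted curve of increased nuclear translocation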; also: potency is read from the fitted curve at half-maximal effect). Particulars: U2OS GR-GFP nuclear translocation, laser cytometry, 2 h.
Test [2] shares this target. Description: GR-EFC Redistribution (AID 451; calls by dose curve; also: potency is read from the fitted curve at half-maximal effect). The settings on record: CHO-K1 GR-EFC translocation, beta-gal luminescence, 2 h. In a few lines: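 CHO-K1 cells stably expressing nuclear-localized β-gal enzyme acceptor and GR fused C-terminally to the enzyme donor fragment; ligand-driven nuclear translocation restores β-gal by complementation. Compounds titrated up to 46 uM final, 2 h at 37 °C; luminescence read.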

The target in test [3] is Mitogen-activated protein kinase 10 (Mus musculus) (UniProt Q61831). Description: JNK3 AlphaScreen Assay (AID 530; active = well fitted curve in either direction with a large enough effect, not every such curve was filed as active;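 also: kinase came from lysate of stimulated human HepG2 cells; signal reports phosphorylation of biotinylated GST-cJun 1-79 at Ser73 with 10 µM ATP; % is scaled to controls: 0 for no effect and ±100 for the full control effect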). A digest of the protocol: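 Inhibitors reduce antibody binding to phosphorylated biotin-cJun, lowering AlphaScreen luminescence. Lysates from HepG2 cells pre-activated by IL-1beta plus TNF-alpha supplied JNK3; compounds were titrated.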
Background: In Alpha technology, singlet oxygen from a donor bead excites a nearby acceptor bead.

For test [4], the target named is 3',5'-cyclic-AMP phosphodiesterase 4B (Homo sapiens) (UniProt Q07343). Description: qHTS Assay for Inhibitors of PDE-IV (AID 607; active = well fitted activation curve with a large enough effect in the main read-out, with a control signal flat, not every such curve was filed as active; also: % of control where 0% means no effect). In a few lines: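 Live HEK293 cells with a modified cyclic nucleotide-gated (CNG) channel report intracellular cAMP via membrane-potential dye fluorescence (ex 535/em 590 nm). Endogenous PDE-IV was targeted. Compounds were tested at up to 22.9 uM final; RO 20-1724 100 uM served as control.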
A general note: Quantitative high-throughput screening tests each substance at several concentrations.

A short description of test [5]: Cell Viability - NIH 3T3 (AID 541).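 Also: plate controls were DMSO alone for no effect and tamoxifen positive control for full effect; nearly all actives have a fitted effect of over 25% in size.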 In a few lines:
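Mouse NIH 3T3 fibroblasts, 1000 cells/well, rested 5 hr at 37 °C, then exposed to compound for 40 hr at 37 °C in complete medium. Viability read as intracellular ATP by CellTiter-Glo luminescence; AC50 from Hill-equation fits of concentration-response data.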

The nature of test [6]: Cell Viability - HUV-EC-C (AID 542). Also: nearly all actives have a fitted effect of over 35% in size. Also: potency is read from the fitted curve at half-maximal effect. As to activity change, negative = cytotoxicity: % is scaled to controls: 0 for no effect and ±100 for the full control effect. A digest of the protocol: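 HUV-EC-C human vascular endothelial cells, 1000/well, exposed to compound for 40 hr at 37 °C in complete medium. Intracellular ATP was read by CellTiter-Glo luminescence. AC50 came from Hill-equation fits of concentration-response data.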
The nature of test [7]: Cell Viability - H-4-II-E (AID 543). Also: nearly all actives have a fitted effect of over 35% in size. Also: potency is read from the fitted curve at half-maximal effect. A digest of the protocol:
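Rat hepatoma H-4-II-E cells, 1500 per well, treated 40 h at 37 °C in complete medium. Cellular ATP read by CellTiter-Glo luminescence; AC50 from Hill fits of concentration-response.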

Test [8] is described as follows: Cell Viability - SH-SY5Y (AID 544). Also: nearly all actives have a fitted effect of over 55% in size. The settings on record: SH-SY5Y neuroblastoma cell viability; at 92.2 µM (top of the series). In a few lines: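 SH-SY5Y human neuroblastoma cells (1500/well) incubated 5 h, then compound-treated 40 h at 37 °C in complete medium. Viability read as intracellular ATP by CellTiter-Glo luminescence after 20 min; AC50 from Hill-equation fits of qHTS concentration-response.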

Test [9] in a line: Cell Viability - Renal Proximal Tubule (AID 545). Also: nearly all actives have a fitted effect of over 40% in size. In a few lines: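 Rat kidney proximal tubule cells, freshly isolated; 1000 cells/well, 5 hr settle, compound 40 hr 37 °C. CellTiter-Glo 20 min RT, luminescence read. AC50 by standard Hill fit.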
A short description of test [10]: Cell Viability - Mesenchymal (AID 546).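 Also: cells exposed to compound for 40 hours before reading.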 Particulars: mesenchymal cells viability, qHTS; at 91.7 µM (top of the series). In a few lines: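 Normal human renal glomerulus-derived kidney mesenchymal cells, 1000 per well in complete medium, were treated with compounds for 40 hr at 37 °C. Viability was read as intracellular ATP by CellTiter-Glo luminescence; AC50 values came from Hill-equation fits of qHTS concentration-response data.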

Test [11] can be described thus: Cellular Toxicity (caspase-3) HepG2 (AID 654).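 Also: cells exposed to compound for 16 hours before reading; 0% = DMSO alone and 100% = caspase signal from 100 µM tamoxifen.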 A digest of the protocol: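 HepG2 cells (1500/well) were treated 16 h at 37 °C in complete medium, then caspase 3/7 activity was read by Caspase-Glo luminescence. Data were normalized to DMSO and 100 uM tamoxifen; AC50 came from Hill-equation fits of qHTS concentration-response.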
Test [12] is described as follows: Cellular Toxicity (caspase-3) Jurkat (AID 655).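 Also: cells exposed to compound for 16 h at 37 °C before reading.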 Particulars: Jurkat caspase-3 activation, luminescence; caspase-3 activation: at 92.2 µM (top of the series), DMSO = 0%, tamoxifen = 100%. In a few lines: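 Luminescent caspase-3/7 readout (aminoluciferin substrate cleavage) in human T-cell leukemia Jurkat cells after 16 hr compound exposure. Concentration-response normalized to DMSO and 100 uM tamoxifen; AC50 by standard Hill equation.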

The nature of test [13]: Cellular Toxicity (caspase-3) HUV-EC-C (AID 656). A digest of the protocol:
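Luminescent caspase-3/7 activation (aminoluciferin substrate cleavage) in HUV-EC-C cells after 16 hr compound exposure, 37°C. Signal normalized to DMSO basal and 100 uM tamoxifen as 100%; AC50 from concentration-response fitted with the Hill equation.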

A short description of test [14]: Cellular Toxicity (caspase-3) SHSY5Y (AID 657). In a few lines: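 Luminescent caspase-3/7 readout (aminoluciferin release) in SH-SY5Y cells after 16 h compound exposure in complete medium. Activity scaled between DMSO basal and 10 uM staurosporine as 100%; concentration-response fitted to Hill equation for AC50.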
The nature of test [15]: Cellular Toxicity (caspase-3) BJ (AID 658).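 Also: 0% = DMSO basal and 100% = 10 µM staurosporine.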 In a few lines: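 Luminescent aminoluciferin-substrate cleavage reports caspase 3/7 activity in normal human BJ fibroblasts after 16 hr compound exposure at 37 °C. Normalized to DMSO (basal) and 10 uM staurosporine (100%); AC50 from Hill fit of concentration-response.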
Test [16] in a line: Cellular Toxicity (caspase-3) MRC-5 (AID 659).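 Also: 0% = DMSO basal and 100% = 10 µM staurosporine.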 In a few lines:
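Luminescence from caspase-cleaved aminoluciferin substrate (Caspase-Glo 3/7, 1 hr RT) reports caspase 3/7 activity in MRC-5 lung fibroblasts after 16 hr compound exposure. Normalized to DMSO basal and 10 uM staurosporine as 100%; AC50 from Hill fits.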

Test [17] can be described thus: Cellular Toxicity (caspase-3) Mesangial (AID 660).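 Also: cells exposed to compound for 16 h before the caspase read.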 In a few lines: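 Human renal glomerular mesangial cells, 1000/well, 5 h at 37 C before 16 h compound treatment. Caspase-Glo 3/7 luminescence after 20 min; normalized to DMSO and 100 uM tamoxifen, AC50 from Hill fit.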
Test [18] can be described thus: Cellular Toxicity (caspase-3) SK-N-SH (AID 661).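 Also: 0% = DMSO basal and 100% = 10 µM staurosporine.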 In a few lines:
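Human SK-N-SH neuroblastoma cells, 1500/well, were exposed to compounds for 16 hours at 37 °C. Caspase-Glo 3/7 luminescence was normalized to DMSO (basal) and 10 uM staurosporine (100%), and AC50 came from a Hill fit.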

Test [19] can be described thus: Cellular Toxicity (caspase-3) H-4-II-E (AID 663).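 Also: cells exposed to compound for 16 hr before readout.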 A digest of the protocol: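 Luminescence from caspase-cleaved aminoluciferin substrate, read 20 min after reagent addition, reports caspase 3/7 activation in rat H-4-II-E cells after 16 hr compound exposure. Normalized to DMSO (basal) and 100 uM tamoxifen (100%); AC50 from Hill fits.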
The nature of test [20]: Cellular Toxicity (caspase-3) Hek293 (AID 664).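 Also: cells exposed to compound for 16 h at 37 °C before readout.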 A digest of the protocol: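 HEK293 cells in complete medium treated 16 h at 37 °C, then Caspase-Glo 3/7 luminescence read after 20 min at room temperature. Normalized to DMSO and 100 uM tamoxifen; AC50 from Hill fit of concentration-response.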

Several values for one entry are separate records, joined by “and”; a condition that tells them apart may be missing. Equal values may be shown once. Values without a mark were called inactive. Records with an inconclusive call do not appear. Activity calls are given as the source filed them. Unless noted, calls follow the shape of the dose curve; as a rule, active = well fitted curve in the direction sought with a large enough effect; inconclusive = small, poorly fitted or top-dose-only effect, or another doubt; inactive = no such curve, though single readings can be large; an effect the other way counts as inactive or inconclusive. Bounds are passed on as bounds.

3',5'-cyclic-AMP phosphodiesterase 4B (Homo sapiens), sequence (Q07343 whole entry, looked up): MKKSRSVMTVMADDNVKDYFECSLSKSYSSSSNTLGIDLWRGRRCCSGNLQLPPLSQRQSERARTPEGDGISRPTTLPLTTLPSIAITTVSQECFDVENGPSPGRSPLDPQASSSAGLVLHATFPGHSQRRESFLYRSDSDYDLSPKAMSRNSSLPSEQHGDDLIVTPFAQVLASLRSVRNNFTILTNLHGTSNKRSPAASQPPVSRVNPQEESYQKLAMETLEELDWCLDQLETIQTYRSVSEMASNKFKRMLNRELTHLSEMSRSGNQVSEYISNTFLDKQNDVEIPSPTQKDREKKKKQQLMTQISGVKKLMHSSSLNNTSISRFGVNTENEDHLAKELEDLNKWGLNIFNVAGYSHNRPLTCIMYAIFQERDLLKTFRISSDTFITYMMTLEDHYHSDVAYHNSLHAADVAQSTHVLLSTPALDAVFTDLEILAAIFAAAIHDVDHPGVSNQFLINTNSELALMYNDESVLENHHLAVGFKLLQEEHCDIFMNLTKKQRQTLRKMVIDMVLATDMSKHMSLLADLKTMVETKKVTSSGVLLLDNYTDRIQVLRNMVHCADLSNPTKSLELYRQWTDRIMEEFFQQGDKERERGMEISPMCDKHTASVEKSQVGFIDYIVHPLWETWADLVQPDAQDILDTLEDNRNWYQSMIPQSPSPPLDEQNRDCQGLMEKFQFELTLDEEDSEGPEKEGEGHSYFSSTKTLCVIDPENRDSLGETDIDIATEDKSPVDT
Glucocorticoid receptor (Homo sapiens), sequence (P04150 whole entry, looked up, the tested form may be a part): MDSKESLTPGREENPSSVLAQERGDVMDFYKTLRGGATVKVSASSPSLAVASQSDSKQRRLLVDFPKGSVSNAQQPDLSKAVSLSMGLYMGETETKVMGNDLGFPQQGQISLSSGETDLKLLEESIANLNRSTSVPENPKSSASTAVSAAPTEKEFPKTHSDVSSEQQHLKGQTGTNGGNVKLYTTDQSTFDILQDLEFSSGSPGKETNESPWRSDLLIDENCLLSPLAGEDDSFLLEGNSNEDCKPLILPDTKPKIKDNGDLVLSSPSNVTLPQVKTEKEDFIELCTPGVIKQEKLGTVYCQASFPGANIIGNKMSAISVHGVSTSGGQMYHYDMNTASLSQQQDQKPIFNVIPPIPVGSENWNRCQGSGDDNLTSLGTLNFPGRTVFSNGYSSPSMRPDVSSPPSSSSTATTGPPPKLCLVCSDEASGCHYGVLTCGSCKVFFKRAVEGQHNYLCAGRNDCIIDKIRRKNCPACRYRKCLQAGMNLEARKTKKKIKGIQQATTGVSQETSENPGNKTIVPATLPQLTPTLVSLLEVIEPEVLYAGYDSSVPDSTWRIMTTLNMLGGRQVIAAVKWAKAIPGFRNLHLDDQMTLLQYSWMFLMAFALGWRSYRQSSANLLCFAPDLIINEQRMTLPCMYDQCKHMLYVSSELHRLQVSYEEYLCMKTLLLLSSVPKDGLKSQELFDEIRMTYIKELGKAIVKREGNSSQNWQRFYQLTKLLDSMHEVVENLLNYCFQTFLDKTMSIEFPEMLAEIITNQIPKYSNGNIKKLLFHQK

With `CC(Cc1ccc(O)c(O)c1)C(C)Cc1ccc(O)c(O)c1` (centres undefined), the Potency in [1] was over 20.6 µM.

For the compound `Cc1cc(C(=O)NNCc2ccccc2)no1`, the Potency in test [1] and in test [2] was over 20.6 µM each time. Further, the call in test [3] and in [4] was inactive.

In the case of `CCCCC/C=C\C/C=C\CCCCCCCC(=O)O`, the call in test [5], in [9], in [11], in test [13], in [14] and in test [15] was inactive. For the same compound, the compound was called inactive in test [16], in test [17], in test [18], in test [19] and in [20]. In addition, the Potency result in test [6] and in [7] was “inactive” each time. In addition, the viability change, negative = cytotoxic in test [8] is 0.00595%. For the same compound, the activity change, negative = cytotoxicity in [10] was 8.92%. The caspase-3 activation in test [12] is 2.62%.

Turning to `Cc1onc(-c2ccccc2)c1C(=O)N[C@@H]1C(=O)N2[C@@H]1SC(C)(C)[C@@H]2C(=O)O`, the Potency in test [1] is over 20.6 µM.

As for `CN(C)CCCN1c2ccccc2C(C)(C)c2ccccc21`, the Potency is over 46 µM in test [1] and over 9.22 µM in [2]. Further, the activity change, negative = inhibition in test [3] was -0.792% [at 11.4 µM]. In addition, the outcome in test [4] was inactive.

For `CCOC(C)=O`, the compound was called inactive in test [3], in test [5], in [9], in test [11], in test [13] and in test [14]. In addition, the result in [15], in test [16], in [17], in [18], in [19] and in [20] was inactive. Also, the Potency entry in test [6] and in test [7] was “inactive” throughout. Moreover, the viability change, negative = cytotoxic in [8] is -3.69%. In addition, the activity change, negative = cytotoxicity in [10] is 10.1%. Also, the caspase-3 activation in test [12] was -0.547%.

For `CC(C)(C)NC(=O)[C@@H]1C[C@@H]2CCCC[C@@H]2CN1C[C@@H](O)[C@H](Cc1ccccc1)NC(=O)[C@H](CC(N)=O)NC(=O)c1ccc2ccccc2n1`, the call in [3], in [5] and in [17] was inactive. The Potency in [6] and in test [7] was 50.1 µM (active) each time. Also, the viability change, negative = cytotoxic in [8] is -93.9% (active). Moreover, in [10], the activity change, negative = cytotoxicity is -97.1% (active). Besides, the caspase-3 activation in test [12] was 116% (active).

Turning to `CCN(CC)Cc1cc(Nc2ccnc3cc(Cl)ccc23)ccc1O`, the Potency in test [1] and in test [2] was over 20.6 µM each time. For the same compound, the compound was called inactive in [3].

Consider `CCCC(=O)Nc1ncnc2c1ncn2[C@@H]1O[C@@H]2COP(=O)(O)O[C@H]2[C@H]1OC(=O)CCC`, for which the Potency is > 46 µM and > 20.6 µM in test [1]; over 46 µM in test [2]. The result in [3] was inactive.

`CC(C)=O`: the compound was called inactive in test [3], in test [5], in test [9], in test [11], in [13] and in test [14]. Besides, the compound was called inactive in test [15], in test [16], in test [17], in [18], in test [19] and in test [20]. Moreover, the Potency result in test [6] and in [7] was “inactive” throughout. In addition, in [8], the viability change, negative = cytotoxic is -5.22%. The activity change, negative = cytotoxicity in [10] was -1.45%. In addition, in test [12], the caspase-3 activation is -1.17%.

Consider `COC(=O)C1=C(C)NC(C)=C(C(=O)OCCCN2CCC(c3ccccc3)(c3ccccc3)CC2)[C@H]1c1cccc([N+](=O)[O-])c1`, for which the Potency in [1] and in test [2] was over 46 µM in each case. For the same compound, the result in test [3] and in test [4] was inactive.

With `CCCC(=O)O[C@]1(C(=O)COC(C)=O)CC[C@H]2[C@@H]3C[C@H](F)C4=CC(=O)C=C[C@]4(C)[C@@]3(F)[C@@H](O)C[C@@]21C`, the Potency in [1] is 0.00371 µM (active).
